Molecules are shown by their SMILES. The panel holds about 79,000 compounds, 15% with a hit somewhere; the sample as a whole holds those more often. The source made the active and inactive calls. Rule as the data show it: active = growth inhibition above about 70%; inactive = the rest.

One experiment in a line: NCI Yeast Anticancer Drug Screen. Data for the mec2-1 strain (AID 157). The note with it: S. cerevisiae mec2-1 strain, at 50.0 µM, hits give high values. Put shortly:
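Compounds were applied to mec2-1 yeast cells. Their growth was then compared with that of vehicle-treated cultures to give growth inhibition.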
`O=[N+]([O-])c1ccc(C[N+]23CCN(CC2)CC3)cc1`: the growth inhibition is -16.7% (inactive).
Still for that read-out and setting: next, `CNC(=O)Oc1cc(C)cc(C(C)C)c1`: 0.05% (inactive); `COc1ccc(-n2c(=S)[nH]c3ccccc3c2=O)cc1`: -9.7% (inactive).
The same measure, in the same setting: next, `CC1NCCc2cc(O)c(O)cc21` (stereo not drawn): 6.3% (inactive).
On the same count and under the same terms, next, `Cc1ccc(-c2cc(Cl)c3cc(S(=O)(=O)F)ccc3n2)cc1`: -16.6% (inactive); `CN1CCN(c2ccc(Cl)cc2)CC1`: -17.6% (inactive).
`O=c1c2ccccc2[nH]c(=S)n1-c1cccc(Cl)c1`: the growth inhibition is 16.1% (inactive).
Same read-out and setting: next, `O=C(CBr)OCCCS(=O)(=O)O`: -34.4% (inactive); `C1CC[N-]CC1.CN(C)P(=O)(N(C)C)N(C)C.OO.OO.[O]=[Mo]`: -16% (inactive).
Same read-out and setting: next, `CSC(=S)NNC(=O)c1cccc(S(=O)(=O)F)c1`: -8.8% (inactive); `Clc1cccc(NC2=NCCS2)c1`: -32.6% (inactive); `O=c1oc2ccccc2c(O)c1C(c1ccc2c(c1)OCO2)c1c(O)c2ccccc2oc1=O`: -4.75% (inactive).
Still for that read-out and setting: next, `COc1ccc(S(=O)(=O)F)cc1NC(=O)c1ccc2ccccc2c1O`: 7.75% (inactive).
`O=C(CCN1CC=C(c2ccccc2)CC1)NCc1ccccc1`: the growth inhibition is -6.8% (inactive).
The same measure, in the same setting: then `CCOC(=O)c1ccc2nc(-c3ccc(S(=O)(=O)F)cc3)cc(Cl)c2c1`, with -9.95% (inactive); and `O=C(CBr)OCS(=O)(=O)O`, with -31.6% (inactive).
Consider `C[N+]1([O-])C2CCC1CC(OC(=O)C(O)c1ccccc1)C2` (stereo not drawn), for which the growth inhibition was -21.2% (inactive).
On the same count and under the same terms, then `O=C(/C=C/c1ccccc1)NCCc1cnc[nH]1`, with 1.55% (inactive); and `NC(=NC1CCCCCCCCCCC1)N[N+](=O)[O-]`, with 9.6% (inactive); and `C/C=C1\CN2CCC1CC2C(O)c1ccnc2ccc(O)cc12` (stereo not drawn), with -13.7% (inactive).
In the case of `c1ccc2c(c1)O[As](O[As]1Oc3ccccc3O1)O2`, the growth inhibition is 4.75% (inactive).
For the compound `CNCCc1ccc(O)c(O)c1`, the growth inhibition is -13.2% (inactive).
Same read-out and setting: next, `CC1C2C=CC1C(c1c3ccc(=O)cc-3oc3cc(O)ccc13)C2C(=O)O` (stereo not drawn): 2.15% (inactive); `O=c1c2ccc(Cl)cc2[nH]c(=S)n1-c1ccc(Cl)cc1`: -9.25% (inactive).
On to `Cc1cccc(-c2cc(Cl)c3cc(S(=O)(=O)F)ccc3n2)c1`, for which the growth inhibition is -25.4% (inactive).
The same measure, in the same setting: next, `NC(=O)NNc1ccc([N+](=O)[O-])cc1[N+](=O)[O-]`: -5.4% (inactive); `CCCOP(=O)(CCl)OCCC`: -5.05% (inactive); `CN1C2c3ccccc3C3C4c5ccccc5C(C31)C(C2[N+](=O)[O-])N4C` (stereo not drawn): -30.8% (inactive).
Same read-out and setting: next, `CC(Cc1ccccc1)N(C)CC1C(=O)C2CCC1C2` (stereo not drawn): -12.6% (inactive); `COc1ccc(CC[N+](C)(C)C)cc1`: -2.5% (inactive); `COc1ccc(C(=O)OC2CC3CCC(C2)N3)cc1OC` (stereo not drawn): -19.8% (inactive).
Still for that read-out and setting: next, `O=C1C(Cl)=C(Cl)C1(Cl)Cl`: -20.4% (inactive); `Cc1ccc(-n2c(=S)[nH]c3ccccc3c2=O)cc1F`: -25.9% (inactive).
`COc1cccc(N=C(N)N[N+](=O)[O-])c1`: the growth inhibition was -32% (inactive).
Same read-out and setting: then `Cc1ccc(-n2c(=S)[nH]c3ccccc3c2=O)cc1`, with -7.95% (inactive); and `COc1ccccc1NC1=NCCS1`, with -12.9% (inactive); and `Brc1ccc(C[N+]23CCN(CC2)CC3)cc1`, with -35.1% (inactive).

Another experiment can be described thus: NCI Yeast Anticancer Drug Screen. Data for the cln2 rad14 strain (AID 165).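 Also: 0% = growth equal to vehicle treated cultures.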 The note with it: S. cerevisiae cln2 rad14 strain, at 50.0 µM, hits give high values. Put shortly: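 Strain: cln2 rad14 yeast, altered in cell cycle control and DNA damage repair. Read-out: growth inhibition vs vehicle.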
As for `CNC(=O)Oc1cc(C)cc(C(C)C)c1`, the growth inhibition was 9.15% (inactive).
On the same count and under the same terms, next, `C1CC[N-]CC1.CN(C)P(=O)(N(C)C)N(C)C.OO.OO.[O]=[Mo]`: 17.4% (inactive).
`CC[C@@]1(O)C(=O)OCc2c1cc1n(c2=O)Cc2cc3cc(OC)ccc3nc2-1`: the growth inhibition was 80.7% (active).

The nature of the next experiment: NCI Yeast Anticancer Drug Screen. Data for the bub3 strain (AID 167). The note with it: S. cerevisiae bub3 mutant strain, at 50.0 µM, hits give high values. The procedure, abridged:
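Yeast carrying a defined mutation is treated with each compound, and growth is compared with that of vehicle-exposed cells to give inhibition.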
For the compound `CNC(=O)Oc1cc(C)cc(C(C)C)c1`, the growth inhibition is 1.3% (inactive).
Still for that read-out and setting: next, `C1CC[N-]CC1.CN(C)P(=O)(N(C)C)N(C)C.OO.OO.[O]=[Mo]`: 11.9% (inactive); `O=c1oc2ccccc2c(O)c1C(c1ccc2c(c1)OCO2)c1c(O)c2ccccc2oc1=O`: 3.65% (inactive); `CC[C@@]1(O)C(=O)OCc2c1cc1n(c2=O)Cc2cc3cc(OC)ccc3nc2-1`: 83.6% (active).

A further experiment in a line: NCI Yeast Anticancer Drug Screen. Data for the mlh1 rad18 strain (AID 175). The settings on record: S. cerevisiae mlh1 rad18 strain growth inhibition; at 50.0 µM; hits give high values. The procedure, abridged:
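A repair-deficient yeast strain is exposed to test compound, and growth is scored relative to vehicle-treated controls.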
For the compound `O=[N+]([O-])c1ccc(C[N+]23CCN(CC2)CC3)cc1`, the growth inhibition was 3.8% (inactive).
Same read-out and setting: then `CNC(=O)Oc1cc(C)cc(C(C)C)c1`, with 6% (inactive); and `COc1ccc(-n2c(=S)[nH]c3ccccc3c2=O)cc1`, with 4.8% (inactive).
Same read-out and setting: then `CC1NCCc2cc(O)c(O)cc21` (stereo not drawn), with 40% (inactive).
Still for that read-out and setting: then `Cc1ccc(-c2cc(Cl)c3cc(S(=O)(=O)F)ccc3n2)cc1`, with -9.1% (inactive); and `CN1CCN(c2ccc(Cl)cc2)CC1`, with 0.7% (inactive); and `O=c1c2ccccc2[nH]c(=S)n1-c1cccc(Cl)c1`, with 27.4% (inactive).
For `O=C(CBr)OCCCS(=O)(=O)O`, the growth inhibition is -33.8% (inactive).
The same measure, in the same setting: then `C1CC[N-]CC1.CN(C)P(=O)(N(C)C)N(C)C.OO.OO.[O]=[Mo]`, with 15.7% (inactive); and `CSC(=S)NNC(=O)c1cccc(S(=O)(=O)F)c1`, with 50.7% (inactive).
Still for that read-out and setting: next, `Clc1cccc(NC2=NCCS2)c1`: -40.8% (inactive); `O=c1oc2ccccc2c(O)c1C(c1ccc2c(c1)OCO2)c1c(O)c2ccccc2oc1=O`: 28.4% (inactive).
On to `COc1ccc(S(=O)(=O)F)cc1NC(=O)c1ccc2ccccc2c1O`, for which the growth inhibition was 41.6% (inactive).
Same read-out and setting: next, `O=C(CCN1CC=C(c2ccccc2)CC1)NCc1ccccc1`: 8.55% (inactive).
Same read-out and setting: next, `CCOC(=O)c1ccc2nc(-c3ccc(S(=O)(=O)F)cc3)cc(Cl)c2c1`: 23.5% (inactive); `O=C(CBr)OCS(=O)(=O)O`: -6.2% (inactive).
On the same count and under the same terms, next, `C[N+]1([O-])C2CCC1CC(OC(=O)C(O)c1ccccc1)C2` (stereo not drawn): 3.4% (inactive); `O=C(/C=C/c1ccccc1)NCCc1cnc[nH]1`: 16.4% (inactive); `NC(=NC1CCCCCCCCCCC1)N[N+](=O)[O-]`: 12.3% (inactive).
Regarding `C/C=C1\CN2CCC1CC2C(O)c1ccnc2ccc(O)cc12` (stereo not drawn), the growth inhibition is 32.2% (inactive).
The same measure, in the same setting: next, `c1ccc2c(c1)O[As](O[As]1Oc3ccccc3O1)O2`: 10.2% (inactive).
On the same count and under the same terms, next, `CNCCc1ccc(O)c(O)c1`: -6.15% (inactive).
Still for that read-out and setting: next, `CC1C2C=CC1C(c1c3ccc(=O)cc-3oc3cc(O)ccc13)C2C(=O)O` (stereo not drawn): 21.4% (inactive); `O=c1c2ccc(Cl)cc2[nH]c(=S)n1-c1ccc(Cl)cc1`: 11% (inactive); `[Br][Sn]([Br])([CH2][Sn]([Br])([c]1ccccc1)[c]1ccccc1)[c]1ccccc1`: 81.7% (active).
`Cc1cccc(-c2cc(Cl)c3cc(S(=O)(=O)F)ccc3n2)c1`: the growth inhibition is -33.4% (inactive).
The same measure, in the same setting: next, `NC(=O)NNc1ccc([N+](=O)[O-])cc1[N+](=O)[O-]`: 14.8% (inactive); `CCCOP(=O)(CCl)OCCC`: 8.25% (inactive); `CN1C2CCC1C(Br)C(=O)C2` (stereo not drawn): -51.2% (inactive).
Regarding `CN1C2c3ccccc3C3C4c5ccccc5C(C31)C(C2[N+](=O)[O-])N4C` (stereo not drawn), the growth inhibition was -13.5% (inactive).
On the same count and under the same terms, next, `CC(Cc1ccccc1)N(C)CC1C(=O)C2CCC1C2` (stereo not drawn): 6.25% (inactive).
On the same count and under the same terms, then `COc1ccc(CC[N+](C)(C)C)cc1`, with 32.5% (inactive); and `COc1ccc(C(=O)OC2CC3CCC(C2)N3)cc1OC` (stereo not drawn), with 22.8% (inactive); and `O=C1C(Cl)=C(Cl)C1(Cl)Cl`, with -2.65% (inactive).
Turning to `Cc1ccc(-n2c(=S)[nH]c3ccccc3c2=O)cc1F`, the growth inhibition was -18.1% (inactive).
Take `COc1cccc(N=C(N)N[N+](=O)[O-])c1`: the growth inhibition is -7.25% (inactive).
Still for that read-out and setting: then `Cc1ccc(-n2c(=S)[nH]c3ccccc3c2=O)cc1`, with -20.9% (inactive); and `COc1ccccc1NC1=NCCS1`, with 15.4% (inactive); and `Brc1ccc(C[N+]23CCN(CC2)CC3)cc1`, with -16% (inactive).

(Values after PubChem BioAssay (NCI).)
